Bioassay records deposited in PubChem BioAssay by National Center for Advancing Translational Sciences (NCATS).
HEK293 cAMP ctrl: qHTS Assay for Agonists of the Thyroid Stimulating Hormone Receptor: Activators of Intracellular cAMP Concentrations in Parental HEK 293; Potency, µM (highest dose often 57.1 µM), actives largely listed as activators; hit rate 2.5% among 73,000; parental HEK293 CNG cAMP sensor, membrane potential fluorescence; note: nearly all actives have a fitted effect of over 55% in size
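Counterscreen for endogenous-receptor signalling: CNG-channel HEK 293 cells report cAMP rise by membrane depolarization. After 60 min dye equilibration with 100 uM RO 20-1724, compounds incubated 30 min before bottom-read fluorescence at 590 nm.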
TSHR agonist: qHTS Assay for Agonists of the Thyroid Stimulating Hormone Receptor. Thyrotropin receptor (Homo sapiens), P16473. HEK293-CNG-TSHR cells (CNG channel as cAMP sensor), membrane potential dye, cAMP. Potency, µM (doses to about 57.1 µM), most hits filed as activators. hit rate 0.48% among 73,000; active = well fitted activation curve with a large enough effect in the main read-out, with a control signal flat, not every such curve was filed as active; inconclusive = small, poorly fitted or top-dose-only effect, or a change in a side signal; inactive = no such curve, though single readings can be large or run the other way; reference of the percent scale not stated here;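 note: the control signal comes from parental cells without the receptor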
Target sequence (P16473 whole entry, looked up): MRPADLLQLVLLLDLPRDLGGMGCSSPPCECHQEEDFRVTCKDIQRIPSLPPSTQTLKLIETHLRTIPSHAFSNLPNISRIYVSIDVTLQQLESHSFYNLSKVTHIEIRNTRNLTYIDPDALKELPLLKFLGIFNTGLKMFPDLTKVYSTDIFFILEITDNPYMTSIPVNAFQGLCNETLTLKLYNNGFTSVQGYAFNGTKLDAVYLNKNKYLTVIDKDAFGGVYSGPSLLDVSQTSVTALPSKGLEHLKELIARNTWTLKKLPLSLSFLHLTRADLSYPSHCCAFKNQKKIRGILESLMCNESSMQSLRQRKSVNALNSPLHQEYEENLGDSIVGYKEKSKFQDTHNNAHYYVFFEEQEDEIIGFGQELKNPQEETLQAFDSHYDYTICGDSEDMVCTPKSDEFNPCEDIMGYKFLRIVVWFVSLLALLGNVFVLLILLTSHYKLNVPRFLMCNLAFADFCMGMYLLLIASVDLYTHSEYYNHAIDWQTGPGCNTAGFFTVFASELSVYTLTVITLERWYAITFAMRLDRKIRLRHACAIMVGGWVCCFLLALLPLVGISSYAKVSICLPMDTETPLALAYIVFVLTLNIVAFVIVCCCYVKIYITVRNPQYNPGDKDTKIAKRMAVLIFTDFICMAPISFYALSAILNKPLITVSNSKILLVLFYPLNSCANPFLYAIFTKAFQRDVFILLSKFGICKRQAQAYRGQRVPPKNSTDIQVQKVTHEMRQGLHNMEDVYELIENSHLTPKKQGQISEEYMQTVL
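HEK 293 cells stably expressing TSHR and a modified CNG channel, with CNG-only parental cells as counterscreen, were preloaded 60 min at room temperature with membrane potential dye containing 100 uM RO 20-1724. Compound exposure was 30 min, and depolarization was read as fluorescence at 590 nm.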
GBA activity: Glucocerebrosidase. purified enzyme, resorufin glucoside fluorescence (screen aimed at inhibitors), 20 min. Potency, µM. hit rate 1.1% among 48,000; in the data active = potency below about 15 µM; inconclusive = mostly about 16 µM to 33 µM;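 note: the screen sought inhibitors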
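Wild-type enzyme at 0.2 nM final in 50mM citric acid/KH2PO4, 10mM sodium taurocholate, 0.01% tween-20, pH 5.9, with resorufin beta-D-glucopyranoside at 30 uM final. Compounds titrated, 20 min at RT, red fluorescence read; AC50 from titration.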
Luciferase inh: qHTS Assay for Inhibitors of Firefly Luciferase; hit rate 2.2% among 72,000; purified firefly luciferase, luminescence, 8 min; Potency, µM (doses to about 57.1 µM), hits mostly inhibitors; note: nearly all actives have a fitted effect of over 40% in size
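Luminescence read-out after 8 min at room temperature; enzyme reaction used luciferin plus 10 uM ATP (linear range) in imidazole buffer pH 7.2 with KCl, MgCl2, Tween 20 and BSA. Each sample was run as a titration.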
ERK AVP block: qHTS Assay for Inhibitors of the ERK Signaling Pathway using a Homogeneous Screening Assay; HEK293-V1b, vasopressin-stimulated pERK AlphaScreen; Potency, µM (titrated, usually from 57.5 µM), hits mostly inhibitors; hit rate 0.99% among 72,000; note: nearly all actives have a fitted effect of over 55% in size
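qHTS, compounds titrated on V1b-expressing HEK293 cells. Preincubation 30 min at 37C, vasopressin 25 nM for 5 min, lysis 10 min, bead incubation 5 hr at room temperature.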
PK Bst: Pyruvate Kinase | purified pyruvate kinase, luminescence ATP production; ribose 5-phosphate activator present at AC10 | hit rate 1.2% among 51,000 | Potency, µM; in the data active = potency below about 11 µM; inconclusive = mostly about 12 µM to 25 µM;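 the screen sought inhibitors and activators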
Large screens that a line does not name were inactive. The list is not random: actives were taken first. Their share in the collection is about 6.1%. Unless noted, calls come from the whole dose curve; as a rule, active = well fitted curve in the direction sought with a large enough effect; inconclusive = small, poorly fitted or top-dose-only effect, or another doubt; inactive = no such curve, though single readings can be large; an effect the other way counts as inactive or inconclusive.

COc1ccc(-c2nnc(SCC(=O)/C(C#N)=C(\C)N)o2)cc1	Luciferase inh 5.01µM (no result: PK Bst)
COc1ccc(C(C)=O)cc1COC(=O)c1ccc2c(c1)OCO2	HEK293 cAMP ctrl 31.6µM, TSHR agonist inconclusive
COc1ncc2ncc(=O)n(CCc3ccccc3)c2n1	none (no result: TSHR agonist, GBA activity, PK Bst)
CC1CCN(CC(=O)Nc2sc3c(c2C#N)CCC3)CC1	HEK293 cAMP ctrl 7.9µM, TSHR agonist inconclusive
COc1ccc(Cl)cc1C(=O)Nc1ccc2c(c1)OCO2	HEK293 cAMP ctrl inconclusive, TSHR agonist inconclusive, GBA activity inconclusive, Luciferase inh 13µM
CC1=N[C@@](C)(COC(=O)[C@]2(C)N[C@](C)(CO)CO2)COC1=O	none (no result: GBA activity, PK Bst)
CC(C)=CCC/C(C)=C/CO/N=C1/C[C@@H](O)[C@@H](O)[C@@H]2[C@@H]3C(=O)N(C4CCCCC4)C(=O)[C@H]3CC[C@H]12	none (no result: GBA activity, PK Bst)
Cc1cc(C(=O)Nc2sc3c(c2C#N)CCCCC3)cs1	Luciferase inh 16µM
O=C(O)C1OC(O)C(O)C(O)C1O (stereo not given)	none (no result: HEK293 cAMP ctrl, TSHR agonist, GBA activity, Luciferase inh, PK Bst)
O=C(O)c1ccccc1NS(=O)(=O)c1ccc(Cl)c(Cl)c1	none (no result: GBA activity, Luciferase inh, ERK AVP block, PK Bst)
Cc1ccc(-c2cc(-c3nnc(SCC(=O)N(C)CCC#N)n3N)c3ccccc3n2)cc1	Luciferase inh 13µM, ERK AVP block inconclusive (no result: TSHR agonist)
Cc1cccc(N(C)C(=O)c2cc3cc4ccc(C)cc4nc3o2)c1	HEK293 cAMP ctrl 10µM, TSHR agonist inconclusive, PK Bst inconclusive
O=C(O)[C@@H](O)[C@@H](O)[C@@H](O[C@H]1O[C@@H](CO)[C@@H](O)[C@@H](O)[C@@H]1O)[C@@H](O)CO	none (no result: GBA activity, PK Bst)
COc1cccc(NC(=O)c2cccc(OC)c2OC)c1	Luciferase inh inconclusive (no result: PK Bst)
O=C(O)CSc1ccc2ccccc2n1	none
CC(C)[C@H](N=Cc1ccccc1O)C(=O)O	none (no result: GBA activity, PK Bst)
O=C(CCCc1ccccc1)N1CCc2ccccc21	Luciferase inh 13µM (no result: TSHR agonist, GBA activity, PK Bst)
COCCn1nnnc1C(c1ccc(OC)cc1OC)N1CCN(c2ccccc2)CC1 (stereo not given)	none
COC(=O)[C@@]1(Cc2ccc(F)cc2)[C@H]2c3cc(C(=O)N(C)C)n(Cc4ccccc4)c3C[C@H]2CN1C(=O)c1ccccc1	HEK293 cAMP ctrl 10µM, TSHR agonist inconclusive (no result: GBA activity, Luciferase inh, PK Bst)
COC(=O)[C@@]1(Cc2ccc(OC)cc2)[C@H]2c3cc(C(=O)N(C)C)n(Cc4ccccc4)c3C[C@H]2CN1C(=O)c1ccccc1	HEK293 cAMP ctrl 13µM, TSHR agonist inconclusive (no result: GBA activity, Luciferase inh, PK Bst)
COc1ccc(C(c2nnnn2Cc2ccccc2)N2CCN(c3ccccc3)CC2)cc1 (stereo not given)	HEK293 cAMP ctrl inconclusive, TSHR agonist inconclusive
COCCn1c(C(=O)N(C)C)cc2c1C[C@H]1CN(C(=O)c3ccccc3)[C@@](Cc3ccc(F)cc3)(C(=O)OC)[C@@H]21	HEK293 cAMP ctrl 16µM, TSHR agonist inconclusive (no result: GBA activity, Luciferase inh, PK Bst)
Cc1ccc(C[C@H](Cc2nc3ccccc3[nH]2)c2nc3ccccc3[nH]2)cc1	none (no result: GBA activity, ERK AVP block, PK Bst)
O=C(c1ccco1)N1CCN(C(=O)c2cc(-c3ccncc3)nc3ccc(Br)cc23)CC1	PK Bst 7.6
CC(C)Nc1oc(-c2cccc3ccccc23)nc1C#N	Luciferase inh 20µM
O=C(Cn1cc2c(n1)CCCC2)N1CCCc2ccccc21	none (no result: GBA activity, PK Bst)
COCCn1c(C(=O)N2CCCC2)cc2c1C[C@H]1CN(C(=O)c3ccccc3)[C@@](Cc3ccc(F)cc3)(C(=O)OC)[C@@H]21	HEK293 cAMP ctrl 13µM, TSHR agonist inconclusive (no result: GBA activity, Luciferase inh, PK Bst)
COc1ccc(C(c2nnnn2C2CCCC2)N2CCC(C)CC2)c(OC)c1 (stereo not given)	HEK293 cAMP ctrl 16µM, TSHR agonist inconclusive
COc1ccc(-c2ncc3ccccn23)cc1	Luciferase inh 16µM (no result: PK Bst)
CC(C)(C)c1ccc(-c2noc(CCC(N)=O)n2)cc1	Luciferase inh 13µM
O=C(NCc1ccccc1)NC1(C(=O)Nc2ccc3c(c2)OCCO3)CCCCC1	TSHR agonist 2µM (no result: GBA activity)
FC(F)(F)c1ccccc1-c1ccc2ncnc(N3CCOCC3)c2c1	HEK293 cAMP ctrl inconclusive, TSHR agonist inconclusive, ERK AVP block inconclusive (no result: GBA activity, PK Bst)
COc1ccc(-c2ccc(-c3nnn(CC(=O)N4CCOCC4)n3)cc2)cc1	Luciferase inh 1.58µM, PK Bst 2.64
N=C1CCC[C@@H]1C(=S)SCCC(N)=O	none (no result: GBA activity, PK Bst)
O=C(Nc1cnn(C23CC4CC(CC(C4)C2)C3)c1)c1cnn2cccnc12	GBA activity inconclusive, Luciferase inh 2.5µM, PK Bst inconclusive
O=C(O)[C@H](Cc1cc(I)c(O)c(I)c1)C1CCCCC1	none (no result: GBA activity, PK Bst)
CN(Cc1ccco1)c1ccnc(-c2ccccc2C(F)(F)F)n1	none (no result: GBA activity, PK Bst)
NCc1ccc(C(=O)O)cc1	none (no result: GBA activity, PK Bst)
Cc1ccc(-c2noc(CCC(=O)NCCN3CCOCC3)n2)cc1	GBA activity inconclusive
O=CN1CCN(C[C@H](O)CN2CCCCC2)CC1	none (no result: GBA activity, PK Bst)
N[C@H]1[C@@H](C(=O)O)[C@H]2C=C[C@H]1C2	none (no result: GBA activity, PK Bst)
CCS(=O)(=O)N1CCC(C(=O)Nc2cc(Cl)ccc2O)CC1	GBA activity 14
